Assay outcomes: PubChem BioAssay, several laboratories
Most compounds without a hit are left out; they make up all but 0.23% or so of the library.
Phagocytosis inh – blocks phagocytosis by macrophages | J774A.1 macrophage IgG-bead phagocytosis, imaging | inhibition, % at 5 µM | 110,000 compounds, 0.07% hits | AID 1029;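 active = inhibition above the mean of the plate negative controls plus 5 SD, cut at about 13% in these data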;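 also: phagocytic index as fraction of beads internalized from green versus red external bead signal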
Bim-Bfl-1 – disrupts Bim binding to human Bfl-1; Q16548; Bead-based flow cytometry, Bim-Bfl-1 binding inhibition; inhibition, % at 10 µM; 190,000 compounds, 0.12% hits
Bcl-B Bim block – inhibitors of Bim-Bcl-B interaction, human; AID 951; inhibition, % at 10 µM; bead-based flow cytometry, Bim peptide-Bcl-B binding; 190,000 compounds, 0.073% hits
Bcl-W Bim block – human Bim-Bcl-W interaction inhibition; bead-based flow cytometry, Bim peptide-Bcl-W binding; inhibition, % at 10 µM; 190,000 compounds, 0.02% hits; AID 952;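 also: higher means less fluorescent Bim peptide bound to Bcl-W beads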
Bim-Bcl-XL – disrupts Bim peptide binding to human Bcl-XL | Q07817 | bead flow cytometry, fluorescence | inhibition, % at 10 µM | 190,000 compounds, 0.04% hits | AID 1007
Target sequence (Q07817 whole entry, looked up): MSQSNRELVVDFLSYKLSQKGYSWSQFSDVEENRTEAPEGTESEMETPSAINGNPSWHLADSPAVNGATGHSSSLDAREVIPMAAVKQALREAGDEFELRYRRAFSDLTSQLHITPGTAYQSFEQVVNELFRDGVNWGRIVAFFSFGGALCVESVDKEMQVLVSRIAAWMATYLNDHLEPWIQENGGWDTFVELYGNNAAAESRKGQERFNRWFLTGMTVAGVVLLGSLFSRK
Bcl-2 Bim block – disrupts Bim peptide binding to human Bcl-2 | 190,000 compounds, 0.06% hits | inhibition, % at 10 µM | Bead-based flow cytometry, Bim peptide-Bcl-2 binding; in the data active = inhibition above about 40%
Each line names hits and unclear results; the compound was inactive in the other large screens. Rule as the data show it, unless noted: active = inhibition above about 40%.

Cc1ccc(N=C(N(C)C)P(=O)(N(C)C)N(C)C)cc1	none (no result: Phagocytosis inh)
O=C1NC(=O)C(=Cc2ccc(-c3cc(Cl)ccc3[N+](=O)[O-])o2)C(=O)N1	Bim-Bfl-1 45.0 (no result: Phagocytosis inh)
CN(C)c1ccc(C=C2C(=O)NC(=S)NC2=O)cc1[N+](=O)[O-]	none (no result: Phagocytosis inh)
[N-]=[N+]=NC1C[C@H](n2ccc(=O)[nH]c2=O)O[C@@H]1CO (some centres undefined)	none (no result: Phagocytosis inh)
CN1CCN(c2ccc(N)cc2)CC1	Bcl-B Bim block 61.0
CN(C)c1ccc(C=C2C(=O)NC(=O)NC2=O)cc1[N+](=O)[O-]	Bim-Bfl-1 48.0 (no result: Phagocytosis inh)
